Test results as given in PubChem BioAssay AID1159580 (chemical genetic matrix, 2015).
Several values for one entry are separate records, joined by “and”; a condition that tells them apart may be missing. Equal values may be shown once. Out of some 5,500 compounds screened, about 2,000 (36%) were called active. Another 18% or so got no clear call; they are omitted. Rule as the data show it: active = normalized growth mostly below about 0.91 (no sharp cut-off); inconclusive = no clear call, values can overlap the other calls; inactive = mostly above about 0.92. This is one part of the list.

Assay: chemical genetic growth profiling, strain panel (AID 1159580);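 also: tested at 20 µM; growth read once vehicle control cultures reached saturation at 30 °C; 1 = growth at the plate median or of vehicle wells; lower values mean less growth of the strain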
Details: S. cerevisiae deletion strains, growth OD

Measured: normalized growth

O=P1(N(CCCl)CCCl)NCCCO1 (stereo not given)
inactive: locus YAL013W, strain DEP1, hits give low values 0.998 and 0.974 | locus YAL021C, strain ccr4, hits give low values 0.995 | locus YAL026C, strain drs2, hits give low values 0.981 | locus YAL030W, strain snc1, hits give low values 1.01 | locus YAL040C, strain CLN3, hits give low values 0.973 | locus YBL061C, strain skt5, hits give low values 1.01 | locus YBR009C, strain hhf1, hits give low values 1.01 | locus YBR021W, strain FUR4, hits give low values 1.02 | locus YBR023C, strain chs3, hits give low values 1.02 | locus YBR171W, strain sec66, hits give low values 1 | locus YBR229C, strain ROT2, hits give low values 1 | locus YBR231C, strain swc5, hits give low values 0.995 | locus YBR279W, strain paf1, hits give low values 1 | locus YCL011C, strain gbp2, hits give low values 1.01 | locus YCL016C, strain dcc1, hits give low values 1.04 | locus YCL029C, strain bik1, hits give low values 1.03 | locus YCL061C, strain MRC1 (second series), hits give low values 1 | locus YCL061C, strain MRC1, hits give low values 1 | locus YCL069W, strain vba3, hits give low values 0.995 | locus YCR088W, strain abp1, hits give low values 1 | locus YDL005C, strain med2, hits give low values 0.99 | locus YDL035C, strain GPR1, hits give low values 1.02 | locus YDL040C, strain nat1, hits give low values 0.998 | locus YDL074C, strain BRE1, hits give low values 1.03 | locus YDL101C, strain DUN1, hits give low values 1.01 | locus YDL185W, strain tfp1, hits give low values 1.01 | locus YDL192W, strain arf1, hits give low values 1.03 | locus YDR001C, strain nth1, hits give low values 0.992 | locus YDR069C, strain doa4, hits give low values 1 | locus YDR101C, strain arx1, hits give low values 1.02 | locus YDR137W, strain rgp1, hits give low values 1.01 | locus YDR150W, strain NUM1, hits give low values 0.996 | locus YDR159W, strain sac3, hits give low values 0.99 | locus YDR162C, strain NBP2, hits give low values 1.01 | locus YDR195W, strain ref2 0.977 | locus YDR297W, strain sur2, hits give low values 1.03 | locus YDR318W, strain mcm21, hits give low values 1.03 | locus YDR334W, strain swr1, hits give low values 0.994 | locus YDR335W, strain msn5, hits give low values 1.01 | locus YDR363W, strain ESC2, hits give low values 0.962 | locus YDR388W, hits give low values 1.02 | locus YDR392W, strain spt3, hits give low values 0.941 | locus YDR502C, strain sam2, hits give low values 1.06 | locus YEL003W, strain gim4, hits give low values 0.991 | locus YEL037C, strain rad23, hits give low values 0.984 | locus YEL061C, strain CIN8 (second series), hits give low values 0.98 | locus YEL061C, strain CIN8, hits give low values 1 | locus YER002W, strain NOP16, hits give low values 1.01 | locus YER015W, strain faa2, hits give low values 1.02 | locus YER016W, strain bim1, hits give low values 0.997 | locus YER110C, hits give low values 1.05 | locus YER111C, strain swi4, hits give low values 0.995 | locus YER155C, strain BEM2 (second series), hits give low values 0.936 | locus YER155C, strain BEM2, hits give low values 0.996 | locus YER167W, strain BCK2, hits give low values 1 | locus YFR010W, strain ubp6, hits give low values 0.971 | locus YGL078C, strain dbp3, hits give low values 1.03 | locus YGL086W, strain mad1, hits give low values 1.03 | locus YGL167C, strain pmr1, hits give low values 1.01 | locus YGL173C, strain kem1, hits give low values 1.01 | locus YGL227W, strain vid30, hits give low values 0.992 | locus YGL240W, strain doc1, hits give low values 0.983 | locus YGL248W, strain PDE1, hits give low values 1.01 | locus YGL253W, strain hxk2, hits give low values 0.987 | locus YGR078C, strain PAC10, hits give low values 0.988 | locus YGR135W, strain pre9, hits give low values 1.04 | locus YGR229C, strain SMI1, hits give low values 1 | locus YGR252W, strain gcn5, hits give low values 1.07 | locus YHR013C, strain ard1, hits give low values 1.03 | locus YHR027C, strain rpn1, hits give low values 1.01 | locus YHR030C, strain SLT2, hits give low values 1.01 and 0.994 | locus YHR079C, strain IRE1 (second series), hits give low values 1.03 | locus YHR079C, strain IRE1, hits give low values 0.991 | locus YHR094C, strain hxt1, hits give low values 1.03 | locus YHR129C, strain ARP1, hits give low values 1 | locus YHR142W, strain chs7, hits give low values 1.02 | locus YHR200W, strain rpn10, hits give low values 1.02 | locus YIL066C, strain RNR3, hits give low values 1.02 | locus YIL073C, strain SPO22, hits give low values 1.01 | locus YIL125W, strain kgd1, hits give low values 1.02 | locus YIR030C, strain dcg1, hits give low values 1.03 | locus YJL092W, strain hpr5, hits give low values 1.01 | locus YJL095W, strain BCK1 (second series), hits give low values 1.01 | locus YJL095W, strain BCK1, hits give low values 1.03 and 0.99 | locus YJL115W, strain asf1, hits give low values 0.994 | locus YJL129C, strain trk1, hits give low values 1.02 | locus YJL134W, strain LCB3, hits give low values 1.01 | locus YJL154C, strain vps35, hits give low values 0.988 | locus YJL164C, strain tpk1, hits give low values 1.01 | locus YJL166W, strain qcr8, hits give low values 1.03 | locus YJL168C, strain set2, hits give low values 1.02 | locus YJL187C, strain SWE1 (second series), hits give low values 1.01 | locus YJL187C, strain SWE1, hits give low values 1.02 | locus YJR043C, strain POL32, hits give low values 1.01 | locus YJR066W, strain TOR1, hits give low values 1 | locus YJR075W, strain HOC1, hits give low values 1 | locus YKL009W, strain mrt4, hits give low values 0.957 | locus YKL068W, hits give low values 1 | locus YKL160W, strain elf1, hits give low values 1.03 | locus YKR001C, strain vps1, hits give low values 1.03 | locus YKR026C, strain gcn3, hits give low values 0.993 | locus YKR091W, strain srl3, hits give low values 1.01 | locus YLL001W, strain dnm1, hits give low values 1.04 | locus YLL026W, hits give low values 1.01 | locus YLL041C, strain sdh2, hits give low values 0.991 | locus YLR027C, strain aat2, hits give low values 0.992 | locus YLR039C, strain RIC1, hits give low values 1.02 | locus YLR058C, strain SHM2, hits give low values 1.01 | locus YLR102C, strain apc9, hits give low values 1.02 | locus YLR113W, strain HOG1, hits give low values 0.994 | locus YLR221C, strain rsa3, hits give low values 1.07 | locus YLR258W, strain gsy2, hits give low values 1.01 | locus YLR262C, strain YPT6 (second series), hits give low values 1.01 | locus YLR262C, strain YPT6, hits give low values 1.01 | locus YLR268W, strain sec22, hits give low values 1.03 | locus YLR320W, strain mms22, hits give low values 1.05 | locus YLR330W, strain CHS5, hits give low values 1.01 | locus YLR342W, strain FKS1 (second series), hits give low values 1.02 | locus YLR342W, strain FKS1, hits give low values 1 | locus YLR357W, strain rsc2, hits give low values 0.984 | locus YLR370C, strain arc18, hits give low values 1.02 | locus YLR371W, strain rom2, hits give low values 1.02 | locus YLR384C, strain iki3, hits give low values 1 | locus YLR418C, strain cdc73, hits give low values 1.1 | locus YML016C, strain PPZ1, hits give low values 1 | locus YML032C, strain rad52, hits give low values 1.03 | locus YML120C, strain ndi1, hits give low values 1.04 | locus YML124C, strain tub3, hits give low values 1.04 | locus YMR058W, strain fet3, hits give low values 0.99 | locus YMR078C, strain ctf18, hits give low values 1.03 | locus YMR125W, strain sto1, hits give low values 0.981 | locus YMR129W, hits give low values 0.991 | locus YMR205C, strain PFK2, hits give low values 1.03 | locus YMR223W, strain ubp8, hits give low values 1.05 | locus YMR231W, strain pep5, hits give low values 0.997 | locus YMR263W, strain SAP30, hits give low values 1.01 and 1 | locus YMR307W, strain GAS1, hits give low values 1.03 and 0.994 | locus YNL067W, strain RPL9B, hits give low values 1.01 | locus YNL071W, strain lat1, hits give low values 0.991 | locus YNL128W, strain TEP1, hits give low values 1.02 and 0.983 | locus YNL175C, strain NOP13, hits give low values 0.989 | locus YNL183C, strain NPR1, hits give low values 0.946 | locus YNL197C, strain WHI3, hits give low values 0.976 | locus YNL209W, strain ssb2, hits give low values 1.01 | locus YNL224C, strain SQS1, hits give low values 0.995 | locus YNL233W, strain BNI4, hits give low values 1.02 | locus YNL248C, strain rpa49, hits give low values 0.914 | locus YNL250W, strain rad50, hits give low values 1.03 | locus YNL271C, strain bni1, hits give low values 1.02 | locus YNL298W, strain CLA4, hits give low values 1.04 | locus YNL307C, strain MCK1, hits give low values 1.02 | locus YNL322C, strain KRE1 (second series), hits give low values 1.01 | locus YNL322C, strain KRE1, hits give low values 0.996 | locus YNR049C, strain mso1, hits give low values 0.993 | locus YNR052C, strain pop2, hits give low values 1.02 | locus YOL147C, strain pex11, hits give low values 1.02 | locus YOR001W, strain rrp6, hits give low values 0.934 | locus YOR061W, strain CKA2, hits give low values 1.02 | locus YOR069W, strain VPS5, hits give low values 1.01 | locus YOR070C, strain gyp1, hits give low values 1.01 | locus YOR080W, strain dia2, hits give low values 1.01 | locus YOR083W, strain WHI5 (second series), hits give low values 0.978 | locus YOR083W, strain WHI5, hits give low values 1.05 | locus YOR106W, strain vam3, hits give low values 1.06 | locus YOR136W, strain idh2, hits give low values 1.03 | locus YOR144C, strain elg1, hits give low values 1.05 | locus YOR184W, strain ser1, hits give low values 1.08 | locus YOR231W, strain MKK1, hits give low values 1 | locus YOR265W, strain rbl2, hits give low values 1.01 | locus YOR270C, strain vph1, hits give low values 1.04 | locus YOR290C, strain snf2, hits give low values 1.03 | locus YOR316C, strain cot1, hits give low values 1.04 | locus YPL051W, strain arl3, hits give low values 1.02 | locus YPL055C, strain LGE1, hits give low values 1 | locus YPL078C, strain atp4, hits give low values 0.991 | locus YPL106C, strain sse1, hits give low values 1.04 | locus YPL240C, strain hsp82, hits give low values 1 | locus YPL256C, strain CLN2, hits give low values 0.992 | locus YPR119W, strain clb2, hits give low values 1.03 | locus YPR141C, strain kar3, hits give low values 1.01 | locus YPR163C, strain tif3, hits give low values 1.02 | locus YPR167C, strain met16, hits give low values 1.02 | strain wtn01, hits give low values 1.06
active: locus YKL085W, strain MDH1 (second series), hits give low values 1.08 [resistant] | locus YKL085W, strain MDH1, hits give low values 1.08 [resistant]
